Holding throughout (test): DAPPL (digital affinity profiling via proximity ligation, sequencing); 10 mM Tris-HCl pH 7.5, 50 mM NaCl, 1 mM DTT, 4% glycerol, room temperature, 30 min; GST-TFs on glutathione beads, 16-mer random dsDNA library, 0.1% formaldehyde crosslink after washing; high values mean tight binding
The target of assay [1] is T1, FLI1 (Homo sapiens, UniProt Q01543 1-452).
T1 sequence: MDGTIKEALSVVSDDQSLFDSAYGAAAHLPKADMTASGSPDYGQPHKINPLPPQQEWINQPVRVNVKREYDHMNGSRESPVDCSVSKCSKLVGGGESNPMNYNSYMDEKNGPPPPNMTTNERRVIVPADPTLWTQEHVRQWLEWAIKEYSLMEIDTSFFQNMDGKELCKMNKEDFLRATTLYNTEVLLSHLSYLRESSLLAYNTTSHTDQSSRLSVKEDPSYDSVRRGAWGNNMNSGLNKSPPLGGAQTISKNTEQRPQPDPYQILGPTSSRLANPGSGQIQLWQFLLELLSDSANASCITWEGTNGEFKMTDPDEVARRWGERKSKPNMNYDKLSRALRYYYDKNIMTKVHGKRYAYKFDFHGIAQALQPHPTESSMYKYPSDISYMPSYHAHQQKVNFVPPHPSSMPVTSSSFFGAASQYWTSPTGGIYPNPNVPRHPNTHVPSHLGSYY
Particulars: protein: recombinant; tags: N-terminal GST; dsDNA, one strand shown. The essentials:
(§1)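 Binding signal is given per hexamer as its read frequency for a factor divided by its frequency in the tag-only sample. GST-fused human transcription factors were expressed in yeast, captured on glutathione beads, barcoded with DNA and pooled with that sample, then incubated with 200 nmole of a 16-mer random double-stranded DNA library in Tris/NaCl/DTT/glycerol buffer for 30 min at room temperature. The pools were then washed, crosslinked, proximity-ligated, amplified by PCR and sequenced on an Illumina NextSeq500.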

For assay [2], the target named is T2, ELK1 (Homo sapiens, UniProt P19419 1-428).
T2 sequence: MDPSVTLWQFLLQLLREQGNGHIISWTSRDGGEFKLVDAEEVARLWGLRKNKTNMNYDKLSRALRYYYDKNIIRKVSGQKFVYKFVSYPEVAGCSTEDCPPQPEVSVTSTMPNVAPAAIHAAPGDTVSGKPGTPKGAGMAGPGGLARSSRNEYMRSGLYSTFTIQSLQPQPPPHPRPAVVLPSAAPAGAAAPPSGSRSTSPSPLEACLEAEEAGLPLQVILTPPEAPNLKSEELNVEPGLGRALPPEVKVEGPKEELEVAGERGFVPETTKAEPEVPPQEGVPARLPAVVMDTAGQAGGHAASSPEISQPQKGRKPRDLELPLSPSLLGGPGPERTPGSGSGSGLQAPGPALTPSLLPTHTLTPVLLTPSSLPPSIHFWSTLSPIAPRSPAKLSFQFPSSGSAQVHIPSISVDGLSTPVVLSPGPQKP
Particulars: protein: recombinant; tags: N-terminal GST; dsDNA, one strand shown. The essentials:
as §1

In assay [3] the target is T3, GABPA (Homo sapiens, UniProt Q06546 1-454).
T3 sequence: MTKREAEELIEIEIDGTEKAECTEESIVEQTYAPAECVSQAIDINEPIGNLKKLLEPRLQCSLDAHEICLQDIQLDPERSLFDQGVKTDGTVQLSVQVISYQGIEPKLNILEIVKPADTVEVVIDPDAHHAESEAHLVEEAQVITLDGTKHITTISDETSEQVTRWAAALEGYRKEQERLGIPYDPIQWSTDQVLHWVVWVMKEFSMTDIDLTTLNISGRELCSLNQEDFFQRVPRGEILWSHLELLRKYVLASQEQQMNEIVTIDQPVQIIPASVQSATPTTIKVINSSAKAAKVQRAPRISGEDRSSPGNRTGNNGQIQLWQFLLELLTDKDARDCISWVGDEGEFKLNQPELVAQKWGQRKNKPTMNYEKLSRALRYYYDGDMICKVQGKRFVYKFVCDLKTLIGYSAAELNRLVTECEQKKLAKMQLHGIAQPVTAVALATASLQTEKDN
The conditions noted are these: protein: recombinant; tags: N-terminal GST; dsDNA, one strand shown. The essentials:
as §1

The target of assay [4] is T4, ERG (Homo sapiens, UniProt P11308 1-479).
T4 sequence: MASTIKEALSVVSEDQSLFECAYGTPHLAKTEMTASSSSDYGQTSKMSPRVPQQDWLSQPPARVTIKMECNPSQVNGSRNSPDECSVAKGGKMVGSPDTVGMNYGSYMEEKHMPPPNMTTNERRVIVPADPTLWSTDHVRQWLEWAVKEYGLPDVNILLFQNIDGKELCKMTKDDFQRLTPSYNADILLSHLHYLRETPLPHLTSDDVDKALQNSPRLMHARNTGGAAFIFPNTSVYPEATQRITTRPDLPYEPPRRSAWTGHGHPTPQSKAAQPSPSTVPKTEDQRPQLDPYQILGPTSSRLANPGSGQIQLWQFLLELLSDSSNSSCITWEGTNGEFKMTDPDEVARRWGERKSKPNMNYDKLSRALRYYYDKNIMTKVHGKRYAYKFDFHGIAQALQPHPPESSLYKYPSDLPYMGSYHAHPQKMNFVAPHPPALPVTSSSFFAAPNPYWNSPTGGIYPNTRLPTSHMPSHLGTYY
The conditions noted are these: protein: recombinant; tags: N-terminal GST; dsDNA, one strand shown. In outline: as §1

Assay [5] has as its target ELF1 (Homo sapiens, UniProt P32519 1-619). Particulars: protein: recombinant; tags: N-terminal GST; dsDNA, one strand shown. In outline:
as §1

The target in assay [6] is T5, EHF (Homo sapiens, UniProt Q9NZC4 1-300).
T5 sequence: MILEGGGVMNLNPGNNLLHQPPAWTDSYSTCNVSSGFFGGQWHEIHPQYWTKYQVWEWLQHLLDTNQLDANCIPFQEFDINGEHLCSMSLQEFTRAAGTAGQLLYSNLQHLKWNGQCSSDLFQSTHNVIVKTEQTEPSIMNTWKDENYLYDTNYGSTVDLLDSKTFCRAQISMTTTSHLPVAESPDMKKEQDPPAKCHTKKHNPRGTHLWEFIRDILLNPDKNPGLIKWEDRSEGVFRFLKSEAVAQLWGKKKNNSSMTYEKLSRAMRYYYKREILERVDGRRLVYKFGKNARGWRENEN
Particulars: protein: recombinant; tags: N-terminal GST; dsDNA, one strand shown. The essentials:
as §1

Assay [7] has as its target SPI1 (Homo sapiens, UniProt P17947 1-270). Particulars: protein: recombinant; tags: N-terminal GST; dsDNA, one strand shown. In outline: as §1
Assay [8] addresses SPIB (Homo sapiens, UniProt Q01892 1-262). The conditions noted are these: protein: recombinant; tags: N-terminal GST; dsDNA, one strand shown. The essentials:
as §1

The target in assay [9] is T6, ELK3 (Homo sapiens, UniProt P41970 1-407).
T6 sequence: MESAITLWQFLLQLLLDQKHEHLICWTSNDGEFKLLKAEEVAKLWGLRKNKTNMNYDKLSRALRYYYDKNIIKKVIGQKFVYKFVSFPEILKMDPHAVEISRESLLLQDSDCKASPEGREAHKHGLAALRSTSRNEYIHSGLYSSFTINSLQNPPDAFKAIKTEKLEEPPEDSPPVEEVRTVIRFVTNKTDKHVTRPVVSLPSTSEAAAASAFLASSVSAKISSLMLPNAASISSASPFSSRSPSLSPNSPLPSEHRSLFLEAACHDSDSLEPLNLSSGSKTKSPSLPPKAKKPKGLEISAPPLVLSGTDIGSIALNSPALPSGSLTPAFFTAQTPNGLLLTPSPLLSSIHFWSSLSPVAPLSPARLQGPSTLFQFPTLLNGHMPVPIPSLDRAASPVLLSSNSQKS
The conditions noted are these: protein: recombinant; tags: N-terminal GST; dsDNA, one strand shown. In outline: as §1

Assay [10] has as its target T7, FEV (Homo sapiens, UniProt Q99581 1-238).
T7 sequence: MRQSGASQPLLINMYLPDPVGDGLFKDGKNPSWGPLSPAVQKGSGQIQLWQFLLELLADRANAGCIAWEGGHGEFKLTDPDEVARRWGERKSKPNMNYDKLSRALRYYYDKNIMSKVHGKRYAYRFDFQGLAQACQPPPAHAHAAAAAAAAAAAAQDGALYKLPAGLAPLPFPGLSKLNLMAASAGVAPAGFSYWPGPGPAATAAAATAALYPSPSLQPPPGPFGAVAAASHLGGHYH
The conditions noted are these: protein: recombinant; tags: N-terminal GST; dsDNA, one strand shown. The essentials: as §1

Assay [11] deals with ETV5 (Homo sapiens, UniProt P41161 1-510). Particulars: protein: recombinant; tags: N-terminal GST; dsDNA, one strand shown. The essentials: as §1
Sequence of ETV5 (P41161 whole entry): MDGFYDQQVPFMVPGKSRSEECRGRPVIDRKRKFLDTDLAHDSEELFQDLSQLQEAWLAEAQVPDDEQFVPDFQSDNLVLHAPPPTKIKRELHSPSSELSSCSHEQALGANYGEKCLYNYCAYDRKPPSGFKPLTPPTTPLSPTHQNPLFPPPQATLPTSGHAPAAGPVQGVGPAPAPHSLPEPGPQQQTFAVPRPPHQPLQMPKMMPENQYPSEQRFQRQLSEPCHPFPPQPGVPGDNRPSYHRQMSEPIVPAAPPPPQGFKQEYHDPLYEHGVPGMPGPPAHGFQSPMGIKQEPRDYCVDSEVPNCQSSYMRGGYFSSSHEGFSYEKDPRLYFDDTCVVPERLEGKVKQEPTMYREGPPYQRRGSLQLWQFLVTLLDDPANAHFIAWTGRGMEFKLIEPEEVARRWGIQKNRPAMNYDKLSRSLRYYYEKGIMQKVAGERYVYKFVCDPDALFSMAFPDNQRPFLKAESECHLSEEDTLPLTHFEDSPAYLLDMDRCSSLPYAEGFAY
The target of assay [12] is HSF1 (Homo sapiens, UniProt Q00613 1-529). Particulars: protein: recombinant; tags: N-terminal GST; chain copies: 3; dsDNA, one strand shown. The essentials: as §1
Sequence of HSF1 (Q00613 whole entry): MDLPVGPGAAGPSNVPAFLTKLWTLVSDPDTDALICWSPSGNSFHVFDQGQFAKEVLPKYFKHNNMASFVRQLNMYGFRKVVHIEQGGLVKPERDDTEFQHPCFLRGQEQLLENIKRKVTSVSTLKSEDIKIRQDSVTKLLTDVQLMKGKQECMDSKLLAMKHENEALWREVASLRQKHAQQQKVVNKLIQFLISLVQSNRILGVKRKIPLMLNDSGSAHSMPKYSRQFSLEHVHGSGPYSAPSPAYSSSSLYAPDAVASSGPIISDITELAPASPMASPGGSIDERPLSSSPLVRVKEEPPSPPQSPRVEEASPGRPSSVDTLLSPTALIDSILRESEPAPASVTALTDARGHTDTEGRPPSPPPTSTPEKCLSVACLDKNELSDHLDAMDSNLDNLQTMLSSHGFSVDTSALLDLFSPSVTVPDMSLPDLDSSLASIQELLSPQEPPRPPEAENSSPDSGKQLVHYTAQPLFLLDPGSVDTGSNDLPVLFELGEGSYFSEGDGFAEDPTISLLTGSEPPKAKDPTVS
Assay [13] concerns the target T8, SPIC (Homo sapiens, UniProt Q8N5J4 1-248).
T8 sequence: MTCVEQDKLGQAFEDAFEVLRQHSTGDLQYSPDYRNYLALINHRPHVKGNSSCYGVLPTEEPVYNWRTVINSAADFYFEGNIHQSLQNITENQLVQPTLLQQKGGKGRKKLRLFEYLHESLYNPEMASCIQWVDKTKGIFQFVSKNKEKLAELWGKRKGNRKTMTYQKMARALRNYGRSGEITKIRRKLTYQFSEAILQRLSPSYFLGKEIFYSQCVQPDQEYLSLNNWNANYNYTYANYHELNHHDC
Particulars: protein: recombinant; tags: N-terminal GST; dsDNA, one strand shown. The essentials: as §1

In assay [14] the target is ELF4 (Homo sapiens, UniProt Q99607 1-663). Particulars: protein: recombinant; tags: N-terminal GST; dsDNA, one strand shown. In outline: as §1
Sequence of ELF4 (Q99607 whole entry): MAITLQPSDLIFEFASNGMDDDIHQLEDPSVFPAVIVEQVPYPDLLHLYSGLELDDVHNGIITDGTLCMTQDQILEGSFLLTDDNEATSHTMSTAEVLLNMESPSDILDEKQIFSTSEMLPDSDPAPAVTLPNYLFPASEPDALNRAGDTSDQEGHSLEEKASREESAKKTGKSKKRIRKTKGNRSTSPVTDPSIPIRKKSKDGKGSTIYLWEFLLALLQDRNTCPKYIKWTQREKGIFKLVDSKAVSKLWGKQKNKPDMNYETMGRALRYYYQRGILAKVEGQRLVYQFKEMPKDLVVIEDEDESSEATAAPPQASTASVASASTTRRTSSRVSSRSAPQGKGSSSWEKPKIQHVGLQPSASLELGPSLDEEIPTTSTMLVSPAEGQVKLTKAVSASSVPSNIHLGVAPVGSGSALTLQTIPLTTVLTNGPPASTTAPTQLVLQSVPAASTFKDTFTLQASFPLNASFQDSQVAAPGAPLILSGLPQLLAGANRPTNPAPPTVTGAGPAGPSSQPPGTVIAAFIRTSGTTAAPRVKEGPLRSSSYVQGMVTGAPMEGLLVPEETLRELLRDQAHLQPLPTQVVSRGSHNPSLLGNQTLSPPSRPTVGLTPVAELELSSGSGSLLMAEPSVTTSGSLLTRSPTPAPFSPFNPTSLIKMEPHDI
In assay [15] the target is T9, ELK4 (Homo sapiens, UniProt P28324-2 1-405).
T9 sequence: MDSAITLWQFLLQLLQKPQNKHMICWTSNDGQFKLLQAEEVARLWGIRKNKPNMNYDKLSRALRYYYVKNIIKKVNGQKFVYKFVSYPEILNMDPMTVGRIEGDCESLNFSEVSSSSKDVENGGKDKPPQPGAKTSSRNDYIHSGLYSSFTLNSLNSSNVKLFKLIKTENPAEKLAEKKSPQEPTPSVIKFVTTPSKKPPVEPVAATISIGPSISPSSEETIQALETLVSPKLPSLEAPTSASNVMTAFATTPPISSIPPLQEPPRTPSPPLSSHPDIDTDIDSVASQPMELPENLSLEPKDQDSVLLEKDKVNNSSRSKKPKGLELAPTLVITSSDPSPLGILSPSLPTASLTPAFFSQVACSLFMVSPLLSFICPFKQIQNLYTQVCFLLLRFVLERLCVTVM
The conditions noted are these: protein: recombinant; tags: N-terminal GST; dsDNA, one strand shown. The essentials: as §1

Assay [16] concerns the target T10, ETV2 (Homo sapiens, UniProt O00321 1-342).
T10 sequence: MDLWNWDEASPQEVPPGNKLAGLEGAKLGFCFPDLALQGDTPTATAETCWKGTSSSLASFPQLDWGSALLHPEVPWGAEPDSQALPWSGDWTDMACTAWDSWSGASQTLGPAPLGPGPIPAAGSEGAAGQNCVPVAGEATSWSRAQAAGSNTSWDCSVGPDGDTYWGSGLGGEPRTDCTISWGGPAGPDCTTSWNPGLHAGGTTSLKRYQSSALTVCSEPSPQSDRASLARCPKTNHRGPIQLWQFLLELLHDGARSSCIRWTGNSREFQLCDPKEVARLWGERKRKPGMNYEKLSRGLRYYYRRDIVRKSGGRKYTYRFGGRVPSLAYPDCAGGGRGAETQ
The conditions noted are these: protein: recombinant; tags: N-terminal GST; dsDNA, one strand shown. In outline: as §1

Assay [17] has as its target T11, ELF3 (Homo sapiens, UniProt P78545 1-371).
T11 sequence: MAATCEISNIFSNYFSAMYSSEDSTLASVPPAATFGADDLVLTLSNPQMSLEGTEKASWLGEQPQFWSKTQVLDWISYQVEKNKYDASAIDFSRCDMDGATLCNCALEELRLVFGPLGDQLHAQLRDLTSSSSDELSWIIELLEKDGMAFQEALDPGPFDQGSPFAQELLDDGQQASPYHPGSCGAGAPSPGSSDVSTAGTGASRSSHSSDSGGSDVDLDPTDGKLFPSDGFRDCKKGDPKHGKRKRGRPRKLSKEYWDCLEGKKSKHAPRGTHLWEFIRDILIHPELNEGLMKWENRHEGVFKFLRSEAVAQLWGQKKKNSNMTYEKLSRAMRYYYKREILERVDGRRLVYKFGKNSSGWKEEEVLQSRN
Particulars: protein: recombinant; tags: N-terminal GST; dsDNA, one strand shown. In outline: as §1

The target of assay [18] is CRX (Homo sapiens, UniProt O43186 1-299). Particulars: protein: recombinant; tags: N-terminal GST; dsDNA, one strand shown. In outline:
as §1

Assay [19] concerns the target ETV1 (Homo sapiens, UniProt P50549 1-477). The conditions noted are these: protein: recombinant; tags: N-terminal GST; dsDNA, one strand shown. In outline: as §1

Sequence of CRX (O43186 whole entry): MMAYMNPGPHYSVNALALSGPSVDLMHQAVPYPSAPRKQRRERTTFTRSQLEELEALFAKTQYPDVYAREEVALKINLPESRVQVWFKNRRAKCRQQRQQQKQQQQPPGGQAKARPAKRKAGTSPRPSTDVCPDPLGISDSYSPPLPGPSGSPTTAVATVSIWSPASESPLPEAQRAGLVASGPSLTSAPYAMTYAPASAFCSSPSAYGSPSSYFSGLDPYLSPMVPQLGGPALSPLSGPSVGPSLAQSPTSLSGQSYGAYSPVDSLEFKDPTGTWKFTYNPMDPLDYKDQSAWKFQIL
Sequence of ELF1 (P32519 whole entry): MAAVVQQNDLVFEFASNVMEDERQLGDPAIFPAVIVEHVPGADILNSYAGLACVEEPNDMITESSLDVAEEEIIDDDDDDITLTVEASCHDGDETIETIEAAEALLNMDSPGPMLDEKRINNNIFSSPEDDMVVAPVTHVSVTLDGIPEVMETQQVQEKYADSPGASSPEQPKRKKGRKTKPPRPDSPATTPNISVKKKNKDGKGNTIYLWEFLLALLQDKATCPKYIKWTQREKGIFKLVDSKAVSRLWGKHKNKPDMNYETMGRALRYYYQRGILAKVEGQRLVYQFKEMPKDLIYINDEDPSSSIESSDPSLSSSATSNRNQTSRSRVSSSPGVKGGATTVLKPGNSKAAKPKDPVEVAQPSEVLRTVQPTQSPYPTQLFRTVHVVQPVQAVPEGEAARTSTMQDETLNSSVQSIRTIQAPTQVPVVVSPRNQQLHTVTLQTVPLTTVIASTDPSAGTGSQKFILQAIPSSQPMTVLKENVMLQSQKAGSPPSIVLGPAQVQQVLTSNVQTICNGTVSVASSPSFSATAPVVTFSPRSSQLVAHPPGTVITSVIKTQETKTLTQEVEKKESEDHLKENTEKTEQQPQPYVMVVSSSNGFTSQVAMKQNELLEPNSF
Sequence of ETV1 (P50549 whole entry): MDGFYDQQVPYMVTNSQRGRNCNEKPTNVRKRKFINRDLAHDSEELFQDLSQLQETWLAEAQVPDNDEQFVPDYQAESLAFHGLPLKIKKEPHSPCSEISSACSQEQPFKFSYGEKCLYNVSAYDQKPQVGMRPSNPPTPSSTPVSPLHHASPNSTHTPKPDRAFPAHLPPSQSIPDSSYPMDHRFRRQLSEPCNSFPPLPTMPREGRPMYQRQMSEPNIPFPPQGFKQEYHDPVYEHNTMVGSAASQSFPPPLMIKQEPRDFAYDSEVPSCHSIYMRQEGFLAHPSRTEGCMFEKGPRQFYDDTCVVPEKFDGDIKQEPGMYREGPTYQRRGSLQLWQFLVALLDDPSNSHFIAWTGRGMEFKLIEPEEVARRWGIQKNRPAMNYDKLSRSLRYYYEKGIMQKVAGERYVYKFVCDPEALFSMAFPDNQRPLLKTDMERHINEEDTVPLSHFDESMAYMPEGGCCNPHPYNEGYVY
Sequence of SPIB (Q01892 whole entry): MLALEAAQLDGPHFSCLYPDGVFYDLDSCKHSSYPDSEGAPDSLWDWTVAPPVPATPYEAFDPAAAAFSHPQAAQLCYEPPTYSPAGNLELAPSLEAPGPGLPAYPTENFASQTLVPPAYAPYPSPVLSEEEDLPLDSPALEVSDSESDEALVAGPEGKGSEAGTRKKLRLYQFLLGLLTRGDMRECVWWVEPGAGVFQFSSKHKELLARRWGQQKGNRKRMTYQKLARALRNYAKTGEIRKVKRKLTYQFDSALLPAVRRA

As to CTAAAC, the binding signal was 1.24 fold enrichment (6-mer frequency, TF over GST control) in assay [1]; 1.18 fold enrichment (6-mer frequency, TF over GST control) in assay [2]; 1.23 fold enrichment (6-mer frequency, TF over GST control) in assay [3]; 1.23 fold enrichment (6-mer frequency, TF over GST control) in assay [4]; 1.24 fold enrichment (6-mer frequency, TF over GST control) in assay [5]; 1.18 fold enrichment (6-mer frequency, TF over GST control) in [6]. For the same sequence, the binding signal in assay [7] was 1.17 fold enrichment (6-mer frequency, TF over GST control); in [8], 1.19 fold enrichment (6-mer frequency, TF over GST control); in [9], 1.2 fold enrichment (6-mer frequency, TF over GST control); in assay [10], 1.21 fold enrichment (6-mer frequency, TF over GST control); in assay [11], 1.18 fold enrichment (6-mer frequency, TF over GST control); in assay [12] it was 1.26 fold enrichment (6-mer frequency, TF over GST control). The binding signal in assay [13] is 1.18 fold enrichment (6-mer frequency, TF over GST control); in assay [14] it was 1.26 fold enrichment (6-mer frequency, TF over GST control); in assay [15] it was 1.26 fold enrichment (6-mer frequency, TF over GST control); in assay [16], 1.33 fold enrichment (6-mer frequency, TF over GST control); in assay [17] it was 1.18 fold enrichment (6-mer frequency, TF over GST control); in assay [18], 1.47 fold enrichment (6-mer frequency, TF over GST control). Besides, in assay [19], the binding signal is 1.24 fold enrichment (6-mer frequency, TF over GST control).

The record behind these values is publication PMC7862700, “An all-to-all approach to the identification of sequence-specific readers for epigenetic DNA modifications on cytosine”.
